PubChem BioAssay
The source made the active and inactive calls.

Key:
[1] = tested on: Human papillomavirus type 1a protein E7 (residues 44-93); test: HPV1a E7 fragment binders on microarrays, primary screen, biochemical, small-molecule microarray, residues 44-93, 635 nm fluorescence (AID 1108); conditions: small-molecule microarray binding, fluorescence 635 nm; higher = more signal;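 further: E7 fragment applied at 1 µg/mL in TBST for 1 h at 4 C; score combines spot fluorescence with its signal to noise ratio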
[2] = modulators of HCV replicon luciferase signal, primary screen, HCV replication inhibitor project, Huh7 cells, luciferase reporter (AID 1109); conditions: 48 h, higher = more signal;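 further: huh7 hepatoma cells harbouring a luciferase neomycin HCV replicon reporter; luciferase luminescence as measure of HCV replicon replication; test concentration not given here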
[3] = molecular target: Left-right determination factor 2 (Homo sapiens) (UniProt O00292); test: LEFTY2 binders on small-molecule microarrays, primary screen, biochemical, small-molecule microarray, 635 nm fluorescence scan (AID 1110); conditions: LEFTY2 binding, higher = more signal
Sequence of Left-right determination factor 2 (Homo sapiens) (O00292 whole entry, looked up): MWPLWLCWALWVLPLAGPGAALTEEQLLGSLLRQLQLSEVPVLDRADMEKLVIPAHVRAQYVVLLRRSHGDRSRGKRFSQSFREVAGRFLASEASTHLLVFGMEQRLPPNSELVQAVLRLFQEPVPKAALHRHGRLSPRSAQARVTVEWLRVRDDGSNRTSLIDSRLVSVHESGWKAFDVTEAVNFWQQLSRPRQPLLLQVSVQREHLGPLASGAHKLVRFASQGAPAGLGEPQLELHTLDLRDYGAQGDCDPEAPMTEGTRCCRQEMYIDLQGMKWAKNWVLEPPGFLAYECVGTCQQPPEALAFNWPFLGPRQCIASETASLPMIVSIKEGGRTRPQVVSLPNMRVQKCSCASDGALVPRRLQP

[4] = molecular target: Calmodulin-1 (Homo sapiens) (UniProt P0DP23); test: CALM1 binders on microarrays, EGTA buffer, profiling panel, biochemical, small-molecule microarray, Cy5-labelled CALM1 (AID 1111); conditions: Cy5-CALM1 binding fluorescence, higher = more signal;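 further: labelled calmodulin applied in Tris saline Tween buffer holding calcium plus EGTA and DTT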
[5] = molecular target: Calmodulin-1 (Homo sapiens) (UniProt P0DP23); test: calcium-bound CALM1 binders on microarrays, profiling panel, artefact control for SMM control-protein annotation, biochemical, small-molecule microarray, Cy5-labelled CALM1, plus calcium (AID 1112); conditions: Cy5-CALM1 binding fluorescence, higher = more signal;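 further: score merges spot fluorescence with signal to noise from triplicate slides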
[6] = small-molecule microarray binders of probe aWnt5a, primary screen, biochemical, biotinylated probe, 635/667 nm fluorescence (AID 1113); conditions: higher = more signal;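 further: score merges 667 nm fluorescence intensity with signal-to-noise per printed feature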
[7] = small-molecule microarray binders of probe aShh, primary screen, biochemical, biotinylated probe, 635/667 nm fluorescence (AID 1114); conditions: higher = more signal;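 further: probe is biotin-labelled aShh protein from a stem cell growth factor screen; measures binding of labelled protein to compounds printed on the slide; score merges feature fluorescence at 667 nm with signal-to-noise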
[8] = small-molecule microarray binders of probe aNog, primary screen, biochemical, biotinylated probe, 635/667 nm fluorescence (AID 1115); conditions: higher = more signal;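 further: probe is biotinylated aNog protein used at 0.15 µg/mL for 1 h at 4 C; z-score combines 667 nm fluorescence of each spot with its signal to noise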
[9] = molecular target: Torsin-1A-interacting protein 1 (Homo sapiens) (UniProt Q5JTV8); test: LAP1 binders from COS7 cell lysate, primary screen, small-molecule microarray, 635/667 nm fluorescence (AID 1116); conditions: COS7-hLAP1 lysate binding, 635 nm fluorescence, higher = more signal
Sequence of Torsin-1A-interacting protein 1 (Homo sapiens) (Q5JTV8 whole entry, looked up): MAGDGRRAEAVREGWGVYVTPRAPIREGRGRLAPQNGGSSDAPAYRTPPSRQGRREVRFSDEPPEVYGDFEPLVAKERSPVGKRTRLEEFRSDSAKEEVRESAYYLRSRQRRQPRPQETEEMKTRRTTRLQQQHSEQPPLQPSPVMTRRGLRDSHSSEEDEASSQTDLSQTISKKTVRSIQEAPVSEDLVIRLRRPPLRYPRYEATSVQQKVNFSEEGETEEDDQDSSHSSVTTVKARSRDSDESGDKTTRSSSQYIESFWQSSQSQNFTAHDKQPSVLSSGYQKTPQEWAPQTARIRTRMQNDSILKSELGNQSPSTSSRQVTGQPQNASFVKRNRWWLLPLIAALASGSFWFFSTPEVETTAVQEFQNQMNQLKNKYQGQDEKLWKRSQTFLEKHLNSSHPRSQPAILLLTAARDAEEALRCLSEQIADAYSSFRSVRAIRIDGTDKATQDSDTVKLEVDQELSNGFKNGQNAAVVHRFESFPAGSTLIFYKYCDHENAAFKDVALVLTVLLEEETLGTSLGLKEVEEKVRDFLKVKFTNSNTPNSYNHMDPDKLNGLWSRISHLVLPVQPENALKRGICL

[10] = molecular target: Alpha-bungarotoxin (Bungarus multicinctus) (UniProt P60615); test: alpha-bungarotoxin binders on microarray, profiling panel, artefact control for SMM control protein annotation, biochemical, small-molecule microarray, Alexa647 label, 635/667 nm fluorescence (AID 1117); conditions: alpha-BTX-A647 binding fluorescence, higher = more signal
Sequence of Alpha-bungarotoxin (Bungarus multicinctus) (P60615 whole entry, looked up): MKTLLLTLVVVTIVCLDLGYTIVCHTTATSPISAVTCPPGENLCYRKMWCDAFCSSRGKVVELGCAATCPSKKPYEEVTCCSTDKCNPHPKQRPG

Albumin (Bos taurus) = Albumin (Bos taurus) (UniProt P02769); test: bovine serum albumin binders on microarray, profiling panel, artefact control for SMM control protein annotation, biochemical, small-molecule microarray, Alexa647 label, 635/667 nm fluorescence (AID 1118); conditions: BSA-A647 binding, fluorescence 635 nm, higher = more signal;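 further: score merges 667 nm emission intensity and signal-to-noise per printed compound spot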
Sequence of Albumin (Bos taurus) (P02769 whole entry, looked up): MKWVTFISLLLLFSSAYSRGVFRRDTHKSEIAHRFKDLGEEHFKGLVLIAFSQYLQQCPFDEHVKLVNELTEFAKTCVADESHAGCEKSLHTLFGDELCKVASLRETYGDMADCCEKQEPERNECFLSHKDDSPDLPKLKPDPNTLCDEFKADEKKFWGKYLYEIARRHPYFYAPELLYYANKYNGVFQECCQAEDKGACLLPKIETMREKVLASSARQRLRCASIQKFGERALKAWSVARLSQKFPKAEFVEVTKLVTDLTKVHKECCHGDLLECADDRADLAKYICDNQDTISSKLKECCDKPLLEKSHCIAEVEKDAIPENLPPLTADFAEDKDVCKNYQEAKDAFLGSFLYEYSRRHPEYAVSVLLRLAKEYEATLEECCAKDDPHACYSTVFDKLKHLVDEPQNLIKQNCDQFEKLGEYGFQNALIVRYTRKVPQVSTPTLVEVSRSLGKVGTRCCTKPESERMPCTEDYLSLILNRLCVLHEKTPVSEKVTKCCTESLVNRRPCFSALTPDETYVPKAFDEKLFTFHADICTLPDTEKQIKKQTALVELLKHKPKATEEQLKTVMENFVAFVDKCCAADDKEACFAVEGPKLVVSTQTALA

[11] = small-molecule microarray binders of probe aXIP, primary screen, biochemical, NeuroSMM set, 635/667 nm fluorescence (AID 1119); conditions: higher = more signal, called active from +8 up or from −8 down;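 further: probe is the protein aXip251-270 applied at 1 µg/mL to compound-printed slides; binding of probe to printed compounds measured as 667 nm fluorescence plus signal to noise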
[12] = small-molecule binders of probe aNOTCH3, primary screen, biochemical, small-molecule microarray, 635/667 nm fluorescence (AID 1120); conditions: higher = more signal;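 further: probe is a biotin-tagged antibody raised against NOTCH3 rather than NOTCH3 protein; score merges spot fluorescence near 667 nm with spot signal to noise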
[13] = small-molecule binders of probe aNOTCH2, primary screen, biochemical, small-molecule microarray, 635/667 nm fluorescence (AID 1121); conditions: higher = more signal;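 further: score merges feature fluorescence read at 667 nm with its signal to noise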
[14] = molecular target: Carbonic anhydrase 2 (Homo sapiens) (UniProt P00918); test: CAII small-molecule binders, profiling panel, biochemical, small-molecule microarray, Alexa647-labelled CAII (AID 1122); conditions: CAII-A647 binding fluorescence, higher = more signal
[15] = COS7 lysate on small-molecule microarray, probe aHis, 635 nm (AID 1123); conditions: COS7 cell lysate, fluorescence, higher = more signal;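 further: z-score combines 667nm fluorescence intensity with signal-to-noise per printed compound spot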
[16] = compound binding in COS7 lysate, probe aLAP1, primary screen, cell lysate, small-molecule microarray (AID 1124); conditions: probe aLAP1, fluorescence, higher = more signal;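 further: lysate comes from COS7 cells expressing LAP1 and is applied at 0.3 µg/mL; score merges spot fluorescence near 667 nm with signal-to-noise over triplicate slides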
Sam68 (KHDRBS1) = test: Sam68 small-molecule binders, primary screen, biochemical, small-molecule microarray, 635 nm fluorescence (AID 1125); conditions: small-molecule microarray binding, higher = more signal;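 further: score merges 667 nm channel intensity with signal to noise over triplicate slides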
[17] = tested on: Chordin-like protein 2 (CHRDL2); test: CHRDL2 small-molecule binders, primary screen, biochemical, small-molecule microarray, 635 nm fluorescence (AID 1126); conditions: small-molecule microarray binding, fluorescence 635 nm; higher = more signal;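 further: printed compound slides probed with Chrdl2 protein at 4 µg/mL for 1 h at 4 C; score merges 667 nm emission intensity with signal to noise over three replicate slides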
[18] = molecular target: Concanavalin-A (Canavalia ensiformis) (UniProt P02866); test: ConA small-molecule binders, primary screen, artefact control for SMM control protein annotation, biochemical, small-molecule microarray, Alexa647 label, 635 nm (AID 1127); conditions: ConA-A647 binding fluorescence, higher = more signal;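 further: z combines 667 nm emission intensity with signal-to-noise across three replicate slides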
Sequence of Concanavalin-A (Canavalia ensiformis) (P02866 whole entry, looked up): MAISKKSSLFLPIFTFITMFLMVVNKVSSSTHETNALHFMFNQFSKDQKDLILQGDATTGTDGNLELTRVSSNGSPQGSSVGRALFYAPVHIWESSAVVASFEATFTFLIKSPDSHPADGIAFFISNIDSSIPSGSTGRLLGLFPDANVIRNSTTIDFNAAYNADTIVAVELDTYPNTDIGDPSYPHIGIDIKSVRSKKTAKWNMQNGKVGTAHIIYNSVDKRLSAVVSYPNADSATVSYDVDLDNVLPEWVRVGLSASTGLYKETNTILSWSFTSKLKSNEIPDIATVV

| Structure (SMILES) | composite z-score [1] | z-score [2] | composite z-score [3] | composite z-score [4] | composite z-score [5] | composite z-score [6] | composite z-score [7] | composite z-score [8] | composite z-score [9] | composite z-score [10] | composite z-score (Albumin (Bos taurus)) | composite Z-score [11] | composite z-score [12] | composite z-score [13] | composite z-score [14] | composite z-score [15] | composite z-score [16] | composite z-score (Sam68 (KHDRBS1)) | composite z-score [17] | composite z-score [18] |
| --- | --- | --- | --- | --- | --- | --- | --- | --- | --- | --- | --- | --- | --- | --- | --- | --- | --- | --- | --- | --- |
| COc1ccc(-c2cc3c(c(-c4ccccc4)n2)[Si](C(C)C)(C(C)C)O[C@H]3c2ccccc2)cn1 | 0.656 | -1.4 | -0.152 | 0.136 | -0.265 | -0.0512 | -0.0626 | -0.216 | -0.126 | 0.599 | 0.843 | 0.0861 (inactive) | 0.201 | -0.0349 | -0.0177 | 0.263 | -0.0375 | 0.723 | 0.288 | 0.165 |
| O=C1O[C@H](c2ccccc2)[C@H](c2ccccc2)N2[C@H]1[C@@H](C(=O)Nc1nc3ccccc3s1)[C@]1(C(=O)Nc3ccc(C#CC4(O)CCCCCC4)cc31)[C@H]2c1ccc(O)cc1 | 1.38 | -0.733 | 0.596 | 1.94 | 0.597 | -0.0125 | -0.203 | -0.387 | 1.58 | 2.17 | 0.934 | 0.928 (inactive) | 0.116 | -0.0283 | 0.415 | 2.53 | 0.797 | 1.3 | 0.528 | 1.14 |
| O=C1O[C@H](c2ccccc2)[C@H](c2ccccc2)N2[C@H]1[C@@H](C(=O)NC[C@H](O)c1ccccc1)[C@]1(C(=O)Nc3ccc(C#CC4=CCCCC4)cc31)[C@H]2c1ccc(OCCO)cc1 | 0.567 | -1.91 | 0.377 | 0.977 | 0.385 | -0.0519 | 0.0711 | 0.0884 | 0.6 | 1.38 | 0.534 | 0.318 (inactive) | 0.141 | -0.0741 | 0.522 | 0.864 | 0.402 | 1.31 | 0.424 | 1.11 |
| CCCC[C@H]1OB(O)C[C@H]2C1=C(COC)C[C@H]1C(=O)N(Cc3ccccc3)C(=O)[C@H]12 | -0.0721 | 0.202 | 0.313 | 0.188 | -0.0421 | -0.0327 | -0.0904 | 0.0649 | 0.25 | 0.526 | 0.11 | -0.328 (inactive) | 0.0727 | -0.182 | 0.606 | 0.0082 | 0.102 | 0.252 | -0.0765 | 0.106 |
| CC(C)=C1C(=O)C(c2ccccc2)=C2CN3C(=O)N(CCc4ccccc4)C(=O)[C@]3(Cc3ccccc3)[C@H]21 | -1.85 | 0.219 | -1.54 | 1.31 | 0.197 | -0.0384 | 0.251 | -0.408 | -0.0829 | -0.496 | 0.0673 | 0.548 (inactive) | -0.0209 | 0.224 | 0.204 | 0.572 | -0.14 | -1.59 | -2.04 | -1.18 |
| C#CCCCON=C1C[C@@H](O)[C@@H](O)[C@@H]2[C@@H]3C(=O)N(Cc4ccc5c(c4)OCO5)C(=O)[C@@H]3CC[C@H]12 | 1.36 | -0.0463 | 0.774 | 0.601 | -0.783 | -0.0735 | 0.0796 | -0.326 | 1.34 | 0.24 | 0.86 | 0.756 (inactive) | 0.116 | -0.181 | 0.495 | 1.21 | 0.786 | 1.15 | 0.558 | 0.752 |
